Screening results (PubChem BioAssay)
Giardia FBPA inh-1 – Giardia lamblia aldolase inhibition; A8B2U2; purified Giardia FBPA; Potency, µM (highest dose often 59.6 µM), for inactives: top-dose activity, negative = inhibition, usual class: inhibitors; hit rate 0.71% among 290,000; AID 2451; further: nearly all actives have a fitted effect of over 55% in size
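40 nM FBPA preincubated 10 min at RT with compound (up to 57.5 uM final), then substrate plus GAPDH/TPI/NAD/arsenate coupling and diaphorase/resazurin added. Fluorescence read after 20 min at RT, 525/598 nm.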
LmPK inh – LmPK (Leishmania mexicana) enzyme inhibition. Potency, µM (series often up to 57.5 µM), without a hit: top-dose activity change, negative = inhibition, usual class: inhibitors. purified LmPK, Kinase-Glo ATP luminescence, 1 h. hit rate 0.37% among 290,000
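qHTS format; LmPK 0.1 nM; substrates PEP 0.5 mM and ADP 0.1 mM. One-hour room-temperature incubation, then coupled luciferase luminescence; 0.5 nM enzyme wells mark activation.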
AmpC no deterg – blocks E. coli AmpC beta-lactamase in detergent-free assay. hit rate 0.52% among 330,000. Potency, µM (highest dose often 57.1 µM), for inactives: at the highest dose activity change, negative = inhibition, most hits filed as inhibitors. AmpC nitrocefin hydrolysis, absorbance 480 nm, 0.0001% Triton;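 further: plate controls were no compound for no effect and no enzyme for full effect; nearly all actives have a fitted effect of over 20% in size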
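20 mM phosphate pH 7.0 + 0.01% (detergent screen) or 0.0001% Triton X-100; 5.3 nM AmpC reagent; cpd preinc 15 min RT; nitrocefin (800 uM stock) to start; A480 q20 s × 4 min; Activity was normalised to no-enzyme and no-compound control wells.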
AmpC inh detg – AmpC beta-lactamase inhibition with detergent present | P00811 | AmpC hydrolysis of nitrocefin, absorbance 480 nm, 0.01% Triton | Potency, µM (titrated, usually from 114 µM), inactives show at the highest dose activity change, negative = inhibition, actives largely listed as inhibitors | hit rate 0.041% among 370,000;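 further: 0% = no-compound wells and -100% = no-enzyme wells; nearly all actives have a fitted effect of over 25% in size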
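20 mM phosphate pH 7.0 + 0.01% (detergent screen) or 0.0001% Triton X-100; 5.3 nM AmpC reagent; cpd preinc 15 min RT; nitrocefin (800 uM stock) to start; A480 q20 s × 4 min; Activity was normalised to no-enzyme and no-compound control wells.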
AMA1 RON2 block – AMA1-RON2 (P. falciparum) interaction inhibition; AID 720542; AlphaScreen AMA1-biotinylated RON2 peptide binding; Potency, µM (highest dose often 58.2 µM), inactives show at the top dose activity change, negative = inhibition, usual class: inhibitors; hit rate 0.2% among 360,000;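 further: 0% = vehicle wells and -100% = peptide control; nearly all actives have a fitted effect of over 45% in size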
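AMA1 (3D7) with his tag at 25 nM final met compounds first, then biotinylated RON2 peptide at 25 nM; detection used donor plus acceptor beads, 10 µg/mL apiece, read by AlphaScreen after 30 min at room temperature.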
Giardia growth – Giardia lamblia growth inhibition; shares compounds with Giardia FBPA inh-1; Giardia lamblia trophozoite growth inhibition; Potency, µM (highest dose often 57.5 µM), for inactives: at the top dose activity change, negative = inhibition, most hits filed as inhibitors; hit rate 5% among 1,500; AID 2785;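 further: trophozoites exposed to compound for 48 h at 37 °C; nearly all actives have a fitted effect of over 70% in size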
Mammal cell tox – mammalian cytotoxicity of Giardia aldolase inhibitor hits; shares compounds with Giardia FBPA inh-1; mammalian cell viability counter-screen, qHTS; Potency, µM (doses to about 57.5 µM), for the others: top-dose viability change, negative = toxicity, hits mostly inhibitors; hit rate 4% among 1,500; AID 2786;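 further: Chinese hamster ovary cells used as mammalian cytotoxicity surrogate; viability measured as cellular ATP by luminescence; compound exposure lasted 48 h before reading; nearly all actives have a fitted effect of over 60% in size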
Giardia FBPA inh-2 – confirmation of Giardia fructose-bisphosphate aldolase inhibitors; purified Giardia aldolase enzyme activity, qHTS; hit rate 5% among 1,500; Potency, µM (titrated, usually from 57.5 µM), without a hit: at the highest dose activity change, negative = inhibition, hits mostly inhibitors; shares compounds with Giardia FBPA inh-1; further: nearly all actives have a fitted effect of over 45% in size
Rabbit FBPA inh – rabbit FBP aldolase inhibition by Giardia aldolase hits. shares compounds with Giardia FBPA inh-1. Rabbit muscle FBPA enzyme inhibition, selectivity counter-screen. Potency, µM (top dose mostly 57.5 µM), for inactives: at the top dose activity, negative = inhibition, actives largely listed as inhibitors. hit rate 4% among 1,500. AID 2794; further: nearly all actives have a fitted effect of over 60% in size
Target sequence (P00883 whole entry, looked up): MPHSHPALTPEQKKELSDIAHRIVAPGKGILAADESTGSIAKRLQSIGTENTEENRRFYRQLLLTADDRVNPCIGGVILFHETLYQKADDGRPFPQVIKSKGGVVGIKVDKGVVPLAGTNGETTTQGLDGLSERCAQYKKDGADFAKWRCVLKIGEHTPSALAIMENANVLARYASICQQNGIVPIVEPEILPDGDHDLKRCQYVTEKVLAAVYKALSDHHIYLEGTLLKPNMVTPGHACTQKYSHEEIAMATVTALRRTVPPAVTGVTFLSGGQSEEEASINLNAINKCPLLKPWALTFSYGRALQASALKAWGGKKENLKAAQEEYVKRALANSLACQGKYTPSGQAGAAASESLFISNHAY
GAPDH counter – counter-screen for Giardia aldolase inhibitors: GAPDH coupling enzyme; shares compounds with Giardia FBPA inh-1; GAPDH coupling enzyme counterscreen, biochemical, qHTS; Potency, µM (series often up to 57.5 µM), for inactives: at the top dose activity change, negative = inhibition, hits mostly inhibitors; hit rate 6% among 1,500; AID 2795; further: nearly all actives have a fitted effect of over 55% in size
The depositor's hits bear a star; u = inconclusive; x = no result shown; ! = not active in a repeat; [ ] = another dose, or the depositor's remark. Sampled rows, rich in hits. Any-hit rate of the full collection: about 1.3%. The call rests on the fitted dose curve; in most records, active means well fitted curve in the direction sought with a large enough effect; inconclusive means small, poorly fitted or top-dose-only effect, or another doubt; inactive means no such curve, though single readings can be large; an effect the other way counts as inactive or inconclusive. Unless noted, on the % scale 0 is the no-effect control and ±100 the full control effect; potency means the concentration at half of the fitted maximal effect.

SMILES	Giardia FBPA inh-1	LmPK inh	AmpC no deterg	AmpC inh detg	AMA1 RON2 block	Giardia growth	Mammal cell tox	Giardia FBPA inh-2	Rabbit FBPA inh	GAPDH counter
CCCCc1nc(Cl)c(CO)n1Cc1ccc(-c2ccccc2-c2nn[nH]n2)cc1	13µM*!	-6%	-30%	u	8%	u	6%	12%	26%	20%
COC(=O)Nc1sc2c(c1C(N)=O)CCC(C)C2 (configuration not stated)	8.9µM*	0%	-21%	-4%	0%	-14%[38.3 µM]	8%	u	u	u
CC(C)(C)c1cc(C(=O)N/N=C/c2ccccn2)n[nH]1	16µM*	0%	-21%	-7%	96%	u	6%	8%	5%	-10%
O=C(Nn1c(=S)[nH]c2ccccc2c1=O)c1ccncc1	16µM*	0%	-4%	-12%	100%	-8%	10%	0%	0%	1%
CCNC(=S)NS(=O)(=O)c1ccc(CC)cc1	6.3µM*	0%	-20%	0%	2%	3%[10.4 µM]	5%	9%	4%	20%
O=C(c1cccc(Cl)c1)N1CCN(CCCc2ccccc2)CC1	13µM*	-3%	93%	-6%	u	-9%	5%	0%	-2%	-12%
CCn1c(C)nc2cc(C(=O)N/N=C/c3cccc(OC)c3O)ccc21	8%	1%	13%	2%	72%	x	x	x	x	x
O=[N+]([O-])c1ccc(Cl)c(/C=N/N2CCN(Cc3ccccc3Cl)CC2)c1	1%	9%	-27%	-17%	u	x	x	x	x	x
Cc1ccc(N2CCN(CC3CC=CCC3)CC2)cc1 (configuration not stated)	-3%	-3%	-24%	-13%	-25%	x	x	x	x	x
COC(=O)c1ccc(NC(=O)CN2CCN(CC#N)CC2)cc1	25µM*	1%	-9%	-2%	u	-5%[38.3 µM]	14%	1%	-2%	2%
COc1cccc(-c2cc(C(F)(F)F)n3nc(N)nc3n2)c1	0%	-5%	-7%	0%	3%	x	x	x	x	x
Cc1ccc(NC2CCCN(C(=O)c3cccc(-c4ncc[nH]4)c3)C2)cc1C (configuration not stated)	x	-2%	-20%	-2%	-7%	x	x	x	x	x
Cc1ccccc1NC(=O)c1nc2nccc(C)n2n1	-3%	u	5%[11.4 µM]	u	x	x	x	x	x	x
COC(=O)c1ccc(C(=O)OC)c(NC(=O)CSc2cccc[n+]2[O-])c1	11µM*	3%	-4%	2%	86%	-6%	u	-15%	-14%	-6%
Cc1[nH]c2ccccc2c1CCCO	-4%	3%	-13%	-10%	-7%	x	x	x	x	x
COc1ccc(CCCC(=O)N/N=C/c2ccc(C)cc2)cc1	-12%	-5%	-12%	-2%	10%	x	x	x	x	x
CC(C)(C)Nc1nc(C(N)=O)nc(N2CCOCC2)n1	6%	-2%	-15%	1%	-3%	x	x	x	x	x
Cc1ccc(-n2c(=S)[nH]c3[nH]ncc3c2=O)cc1	16µM*	-8%	-19%	2%	74%	27%	-1%	-3%	3%	-10%
